About 83,000 compounds went through this panel and 20% of them were active in at least one assay; those are over-represented in the sample as a whole.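 Growth was measured after 48 h exposure to one concentration of compound in 96-well plates. Values under 10 count as active.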 A number with no mark means an inactive call. The source made the active and inactive calls.
What was measured:
Experiment in all cases: NCI-60 one-dose screen, 48 h (100 = growth as untreated, 0 = no growth, -100 = all killed)
Conditions in all cases: 10 µM unless noted
RPMI-8226 leukemia = tested on: RPMI-8226 leukemia
OVCAR-5 ovarian = tested on: OVCAR-5 ovarian
OVCAR-4 ovarian = tested on: OVCAR-4 ovarian
SK-OV-3 ovarian = tested on: SK-OV-3 ovarian
OVCAR-3 ovarian = tested on: OVCAR-3 ovarian
HS 578T breast = tested on: HS 578T breast
NCI/ADR-RES ovarian = tested on: NCI/ADR-RES ovarian
T-47D breast = tested on: T-47D breast
OVCAR-8 ovarian = tested on: OVCAR-8 ovarian
IGROV1 ovarian = tested on: IGROV1 ovarian

SMILES	growth (RPMI-8226 leukemia)	growth (OVCAR-5 ovarian)	growth (OVCAR-4 ovarian)	growth (SK-OV-3 ovarian)	growth (OVCAR-3 ovarian)	growth (HS 578T breast)	growth (NCI/ADR-RES ovarian)	growth (T-47D breast)	growth (OVCAR-8 ovarian)	growth (IGROV1 ovarian)
ClC1=C(Cl)C(Cl)=C(Cl)C1=Cc1ccc(Cl)cc1	-43.2% (active)	71.9%	75.4%	95.5%	-96.8% (active)	-12.2% (active)	-47.5% (active)	25.3%		
Cc1cc(CC(=O)O)n(C)c1C(=O)c1ccc(Cl)cc1	103%		119%	119%	118%	110%	97.8%		97.7%	114%
CCN1C[C@@H](C)n2c(c(O)c3c(=O)n(Cc4ccc(F)c(Cl)c4)nc(C(=O)NC)c32)C1=O		88.6%	80.2%	43.5%	38.1%	16.7%	15.3%	27%	22%	28.7%
CC1CC(C)/C(=N/NC(N)=O)C(C(O)CC2CCC(=O)NC2=O)C1 (configuration not stated)	50.4%	52.1%	57.7%	49.2%	53.6%	10%	42.6%	42.5%		30.1%
CCCCCCCC/C=C\CCCCCCCCOc1ccccc1CC(=O)NCC[N+]1(C)CCCC1		62.1%	86.8%	89.6%	91.8%	86.9%	110%	90.5%	80.9%	10.9%
CSc1ccc2c(c1)N(CCC1CCCCN1C)c1ccccc1S2 (configuration not stated)	26.3%		64%	81%	92.3%	47.6%	65.6%		69.9%	36.4%
COc1ncc(-c2ccc3nccc(C#CCN4CCN(S(C)(=O)=O)CC4)c3c2)cc1NS(=O)(=O)c1ccc(F)cc1F		11.3%	8.24% (active)	-11.1% (active)	-20.7% (active)	-13.9% (active)	6.28% (active)		7.2% (active)	-35.9% (active)
COc1ccc(-c2c(-c3cc(OC)c(OC)c(OC)c3)noc2N)cc1	10.9%		38.8%	20.6%	-29.7% (active)	30%	11.1%	61.2%	24.9%	22.4%
CCCCC(C#N)C(N)=O (configuration not stated)	102%	106%	107%	98.1%	108%	101%	105%	100%		
O=C1N(C2CCCCC2)C(=O)N1C1CCCCC1	-16.7% (active)	28.9%		71.8%	59.7%	-2.96% (active)	35.5%	43.7%		
COc1cc(/C=C/C(=O)c2ccc(F)cc2)ccc1OCCCCCOc1cc2c(cc1OC)C(=O)N1CCCC1C=N2 (configuration not stated)		-5.07% (active)	-37.5% (active)	-4.32% (active)	-8.63% (active)	-24.8% (active)	8.85% (active)	-4.98% (active)	4.8% (active)	-66.5% (active)
Fc1ccc(-c2nc(Nc3ccc(-c4nc5ccccc5[nH]4)cc3)nc(N3CCOCC3)n2)cc1		-74.7% (active)	-73.9% (active)	-89.9% (active)	-95.6% (active)	-40.3% (active)	-87.5% (active)	-64.8% (active)	-73.8% (active)	-71.2% (active)
COc1ccc(/C=C(\C#N)c2ccccc2)cc1		92.1%	85.9%	114%	95.1%	85.7%	78%	88.6%	92%	87.9%
CC(=O)Oc1ccc(C23c4ccccc4C2(OC(C)=O)c2cc(OC(C)=O)ccc23)cc1 (configuration not stated)		86%	92.3%	110%	78.2%		39.3%	38.9%	49.6%	91.9%
CC(C)C(=O)Cc1cnccn1		108%	117%	116%	111%	96.4%	101%	109%	102%	106%
